In the library only some 7.7% were active in any assay of this set; here they are far more common.
FBPA Giardia inh: inhibitors of Giardia lamblia fructose-1,6-bisphosphate aldolase; A8B2U2; purified Giardia FBPA; Potency, µM (series often up to 59.6 µM), actives largely listed as inhibitors; 290,000 compounds, 0.71% hits; further: nearly all actives have a fitted effect of over 55% in size
Target sequence (A8B2U2 whole entry, looked up): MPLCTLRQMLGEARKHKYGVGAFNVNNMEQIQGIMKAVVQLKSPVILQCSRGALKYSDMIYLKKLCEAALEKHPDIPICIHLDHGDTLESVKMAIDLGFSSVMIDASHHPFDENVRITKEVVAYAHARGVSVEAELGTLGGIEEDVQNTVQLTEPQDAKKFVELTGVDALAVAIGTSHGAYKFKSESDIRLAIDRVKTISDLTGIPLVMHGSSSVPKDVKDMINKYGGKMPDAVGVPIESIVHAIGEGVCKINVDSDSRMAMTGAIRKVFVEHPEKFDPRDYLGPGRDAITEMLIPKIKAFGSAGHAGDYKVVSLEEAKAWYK
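Giardia FBPA (40 nM reagent) was preincubated 10 min at RT with compound (up to 57.5 uM final), then substrate plus GAPDH/TPI/NAD/arsenate coupling system with diaphorase/resazurin was added; resorufin fluorescence (525/598 nm) was read after 20 min.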
RE007 growth inh: less growth of the S. pombe RE007 Vpr strain; S. pombe RE007 Vpr strain, BacTiter-Glo ATP luminescence, 24 h; Potency, µM (doses to about 92.2 µM), most hits filed as inhibitors; 360,000 compounds, 0.21% hits; active means well fitted falling curve with a large enough effect; inconclusive means small, poorly fitted or top-dose-only effect; inactive means no such curve, though single readings can be large or run the other way; further: nearly all actives have a fitted effect of over 50% in size
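Fission yeast strain RE007, carrying one chromosomally integrated HIV-1 vpr copy, was seeded at OD 0.01 in PMG+AL medium with 23 nL pinned compound. After 24 h at 30 °C and 99% humidity, viability was read by BacTiter-Glo luminescence.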
Sm TGR inh: blocks Schistosoma mansoni thioredoxin glutathione reductase | purified TGR, DTNB reduction, TNB absorbance 405 nm | Q962Y6 | 360,000 compounds, 3% hits | Potency, µM (doses to about 114 µM), usual class: inhibitors; further: nearly all actives have a fitted effect of over 60% in size
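First, TGR (20 nM dispensed) and NADPH were mixed with compound. Second, a 15 min room-temperature incubation followed. Third, further NADPH and then DTNB were added to start the reaction. Finally, TNB absorbance was monitored kinetically.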
FMDV inh: blocks foot and mouth disease virus | FMDV antiviral cell-based qHTS | Potency, µM (doses to about 57.9 µM), usual class: inhibitors | 410,000 compounds, 1.2% hits | AID 1159524; calls by dose curve; tested in HEK293T cells; further: read-out not given here; nearly all actives have a fitted effect of over 45% in size
Tb PYK inh: blocks Trypanosoma brucei pyruvate kinase; Q57TT1; TbPYK enzyme, Kinase-Glo Plus ATP luminescence, 45 min; Potency, µM (titrated, usually from 76.8 µM), most hits filed as inhibitors; 410,000 compounds, 0.12% hits; AID 624173; further: nearly all actives have a fitted effect of over 50% in size
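T. brucei PYK with substrate was exposed to pin-transferred compounds across a concentration series, then started with 130 uM ADP (final). After 45 min at room temperature, Kinase-Glo Plus luminescence was read, normalized and curve-fitted.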
HCMV inh: inhibitors of human cytomegalovirus; 410,000 compounds, 4.5% hits; activity change, negative = inhibition, % at 57.5 µM; HFF cells, HCMV-luciferase reporter, 72 h; hits give low values; AID 1259415; in the data active means activity change below about -60%; inconclusive means no clear call, values can overlap the other calls; inactive means above about -39%
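HFF cells seeded 16 h at 37C, treated with compounds, infected with luciferase-reporter HCMV at MOI 1 PFU/cell; luciferase read at 72 h post infection, normalized to buffer-only and Salinomycin controls.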
Hits are given with their value; 0 = inactive; ? = inconclusive; - = no result shown; ! = not active in a repeat; [ ] = another dose, or the depositor's remark. Unless noted, the call rests on the fitted dose curve; in most records, active means well fitted curve in the direction sought with a large enough effect; inconclusive means small, poorly fitted or top-dose-only effect, or another doubt; inactive means no such curve, though single readings can be large; an effect the other way counts as inactive or inconclusive.

SMILES	FBPA Giardia inh	RE007 growth inh	Sm TGR inh	FMDV inh	Tb PYK inh	HCMV inh
CN(c1ccc(OCC(=O)N2CCN(C/C=C/c3ccccc3)CC2)cc1)S(=O)(=O)c1cccs1	0	0	?	?	0	-82
O=S(=O)(NCC(O)COCc1ccco1)c1cccs1 (configuration not stated)	0	0	13µM	0	0	0
O=C(Cc1ccccc1)Nc1nc(=O)c2ccccc2s1	-	0	0	0	0	0
CC1CCC2C(=O)N3C(CCC(C)[C@@H]3c3ccc(Br)cc3)C(=O)N2C1c1ccc(Br)cc1 (some centres not stated)	0[12.9 µM]	-	-	-	-	-
CC[N+](C)(CC)CCC(c1ccccc1)C1CCCCC1 (configuration not stated)	0	0	18µM	0	0	0
O=C(NC(c1ccccc1)c1cc(Cl)c2cccnc2c1O)c1cccnc1 (configuration not stated)	?	-	0	-	-	-99.9
CCOC(=O)C1=C(O)/C(=C\c2ccc(CNS(=O)(=O)c3ccc(Br)cc3)o2)N=C1C	0	-	40µM	0	0	0
CC1(C)CC(=O)C=C(c2cccc(Br)c2)C1	-	0	0	0	0	-64
CCOC(=O)CSc1nc(-c2ccc(F)cc2)cc(C(F)(F)F)c1C#N	-	-	0	31.6µM	0	0
CN(C)c1ccc(C=C2C(=O)NC(=S)NC2=O)cc1	-	0	-	28µM	32µM	0
Cc1ccc(-c2cn3c(n2)sc2cc(C(=O)NC4CCCCCC4)ccc23)c(C)c1	-	-	0	0	0	-
CCOC(=O)N1CCN(Cc2nc3cc(NC(=O)c4ccc(F)cc4)ccc3n2C(C)C)CC1	-	-	0	?	0	-84.7
O=C(CSc1nc2nccnc2c(=O)n1CCc1c[nH]c2ccccc12)Nc1ccccc1	-	-	0	0	0	0
COc1ccc(CN2C[C@H](COCc3ccccc3)Oc3cccc(Oc4ccc(C(C)C)cc4)c3S2(=O)=O)cc1	-	-	-	-	-	0
O=C(/C=C/c1ccccc1)Nc1cc(NC(=O)/C=C/c2ccccc2)cc(C(=O)O)c1	0	0	40µM	0	0	0
CC#CCN1c2ccccc2[C@]23C[C@@H](C(=O)OC)N(C(=O)C4CCC4)C2=NC(C(=O)OC)=C(C(=O)OC)[C@H]13	0[12.9 µM]	0	0	0	0	-74.8
C#CCOCCOCCOCCNc1nc(N2CCN(C(=O)CCCCCCCCCCNC(=O)[C@H](CCCCN)n3cc(CCO)nn3)CC2)nc(N2CCN(C(=O)CCCCCCCCCCNC(=O)[C@H](CCCCN)n3cc(CCO)nn3)CC2)n1	-	0	35.5µM	0	0	-
CCOC(=O)c1ccc(NC(=O)CC2Sc3ncnn3C2=O)cc1 (configuration not stated)	?	32µM	1.6µM	0	0	0
C=CCN1CC(COc2ccc(OC)cc2)OCCS1(=O)=O (configuration not stated)	-	-	-	-	-	0
Nc1ccc2ccc(NS(=O)(=O)N3CCCCC3)cc2c1	-	-	-	-	-	0
CCOCCCNC(=O)c1cc(=O)[nH]c2ccc(S(=O)(=O)N3CCCC3)cc12	-	-	0	0	0	0
O=C(Nc1cccnc1)c1ccc([N+](=O)[O-])s1	-	0	0	0	0	-84
CCOC(=O)c1c(NC(=O)CSc2nc3cc(Cl)ccc3c(=O)n2Cc2ccco2)sc(C(=O)N(C)C)c1C	0	0	0	0	0	-68
CCC(=O)Nc1cccc(-c2nc3ccccc3o2)c1	0	0	0	0	0	0
O=C(Nc1ccc(NC(=S)NC(=O)c2ccco2)cc1)c1ccccc1	0	0	0	0	0	0
SMILES	FBPA Giardia inh	RE007 growth inh	Sm TGR inh	FMDV inh	Tb PYK inh	HCMV inh
O=[N+]([O-])c1nn(-c2ccc3c(c2)OCCO3)n(O)c1=NC1CCCCCC1	0	0	35.5µM	0	0	?
CC(=O)C1=NOC2C(=O)N(c3ccccc3)C(=O)C12 (configuration not stated)	0	-	11.2µM	0	0	0
COc1cccc(CNC(=O)c2ccc3nc(-c4ccc(F)cc4)c(-c4ccc(F)cc4)nc3c2)c1	-	-	0	0	0	0
C/C(CC(=O)Nc1ccc2c(c1)OCO2)=N\NC(=O)c1ccc(N)cc1	0	0	40µM	0	0	0
CCOc1ccc(C(=O)N/N=C(/C)C2C(=O)c3ccccc3C2=O)cc1	0	0	0	0	0	0
Oc1ccc(N=Nc2ccccc2C(F)(F)F)c2cccnc12	0	-	0	0	0	-97.4
Cc1ccc(CN(Cc2cccn2-c2nnc(N3CCCC3=O)s2)C(=O)Nc2ccccc2Cl)cc1	-	-	0	0	0	0
CCCCCCCCNC(=S)NCCN1CCCCC1	?	0	0	?	0	-66
O=C(O)CCc1ccc(-c2ccc(Br)cc2)n1Cc1ccco1	0	0	50.1µM	0	0	0
CCc1ccc(Cn2nnc(C(=O)Nc3ccc(C)cc3)c2N)cc1	-	-	0	0	0	0
Nc1nc(=O)n(C2CC(O)C(CO)O2)cc1F (configuration not stated)	-	0	-	0	0	-97.3
O=S(=O)(c1ccccc1)N1[C@@H]2CC[C@@H](C2)[C@H]1c1nc2c(OCC3CCOCC3)cccc2[nH]1	-	-	-	-	-	0
COc1ccc(C=C2C(=O)c3ccccc3C2=O)cc1O	0	?	0	0	?	0
Cc1cccc(-n2nc([N+](=O)[O-])c(=NC3CCN(Cc4ccccc4)CC3)n2O)c1	0	0	0	0	0	-63.9
C[C@@H]1C[C@H]2[C@@H]3CCC4=CC(=O)C=C[C@]4(C)C3(F)[C@@H](O)C[C@]2(C)[C@@]1(O)C(=O)CO (some centres not stated)	-	-	-	-	0	-
CC[N+](C)(CC)CCOC(=O)C(O)(c1ccccc1)C1CCCCC1 (configuration not stated)	0	0[18.4 µM]	0	0	0	?
CCOC(=O)c1cccc(NC(=O)Nc2c(C)n(C)n(-c3ccccc3)c2=O)c1	-	-	0	0	0	0
Cc1oc(-c2cccc3ccccc23)nc1CN1CCN(c2ncnc3ccccc23)CC1	0	0	-	16µM	0	?
CCCS(=O)(=O)NCc1c(C)ncc2c1CCN(C(=O)c1ccc(Cl)cc1)C2	-	-	-	0	-	-
CC1CC=CC2C1C(=O)N(Cc1ccccc1)C2c1ccc(-c2cc3ccccc3s2)cc1F (configuration not stated)	0	-	-	-	-	-
Cc1ccc(Cn2c(C)c(C(=O)NCc3ccc4c(c3)OCO4)sc2=O)cc1	-	0[18.4 µM]	-	0	0	0
COC(=O)c1ccc(-n2c(CCC(=O)O)ccc2-c2ccccc2)cc1	0	0	14µM	?	0	-
